Most compounds without a hit are left out; they make up all but 12% or so of the library.
SARS PLP yeast: qHTS of Yeast-based Assay for SARS-CoV PLP; hit rate 0.19% among 330,000; AID 485353, 2010; Potency, µM (doses to about 32.9 µM), actives largely listed as activators; S. cerevisiae expressing SARS-CoV PLpro, growth rescue; also: nearly all actives have a fitted effect of over 55% in size
Shiga toxin inh: A qHTS for Small Molecule Inhibitors of Shiga Toxin | Vero cells, Shiga toxin protein synthesis inhibition reporter | inhibition, % at 38.7 µM | hit rate 9.2% among 290,000 | AID 2315, 2010; in the data active = inhibition mostly above about 28%, no sharp cut-off; inactive = mostly below about 43%
Cycloheximide cs: Cycloheximide Counterscreen for Small Molecule Inhibitors of Shiga Toxin; cell reporter, cycloheximide protein synthesis inhibition counterscreen; max response, %; hit rate 12% among 300,000; AID 2314, 2010; in the data active = max response mostly above about 13%, no sharp cut-off; inactive = mostly below about 14%; also: read at 38.3 µM for the half of the compounds with a filed dose
NS1 function inh: qHTS Assay for Inhibitors of Influenza NS1 Protein Function. hit rate 0.4% among 270,000. Potency, µM (doses to about 46.1 µM). AID 2326, 2010; also: actives are rising curves; nearly all actives have a fitted effect of over 50% in size
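Read-out: OD600 growth recovery of NS1-expressing budding yeast. Cells grown overnight at 30C in -URA glucose medium, washed, resuspended and diluted 1:100 in 2% galactose assay medium, pH 6.0. Same strain lacking NS1 served as positive control.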
Numbers stand for hits; n = inactive; u = inconclusive; x = no result shown. Unless noted, calls follow the shape of the full dose curve.

SMILES	SARS PLP yeast	Shiga toxin inh	Cycloheximide cs	NS1 function inh
COC(=O)COc1cccc(NC(=O)c2cccc(C)c2)c1	n	n	17	n
Cn1c(CN2CCOCC2)nnc1SCC(=O)Nc1ccc([N+](=O)[O-])cc1O	n	n	n	n
CCc1cccc(N(C)C(N)=Nc2cccc3ccccc23)c1	n	n	n	n
Cc1cccc(C(=O)OCC(=O)NN2C(=O)NC3(CCC(C)CC3)C2=O)c1O (configuration not stated)	n	x	x	x
O=C(NCCc1ccccc1)C(=O)c1cn(CC(=O)N2CCCC2)c2ccccc12	n	n	19	n
CC(C)OC(=O)c1ccc(NC(=O)c2ccccc2)cc1	n	69	66	n
CCC(=O)Nc1ccc(NC(=S)NC(=O)/C=C/c2ccccc2)cc1	n	n	n	n
COc1cccc(NC(=S)N/N=C2/CCCCc3ccccc32)c1	n	55.4	41.6	u
Cc1c(C(=O)Nc2ccc(N3CCOCC3)cc2)cccc1[N+](=O)[O-]	n	n	n	x
Clc1ccccc1OCCN1CCCCC1	n	n	n	n
CCOC(=O)N/N=C/c1ccccc1F	n	83	33	n
Cc1cccc(/C=N\N=C\c2cccc(C)c2)c1	n	x	53	n
C/C(=N/O)c1ccccn1	n	n	n	n
COc1ccc(C(=O)CSc2nnc(-c3ccc(C)cc3)o2)cc1	n	n	n	n
C/C(=N/NC(=O)c1ccc(Br)o1)c1cccc(NC(=O)c2ccc(F)cc2)c1	n	120	49	n
Cc1ccn2c(Nc3ccc4c(c3)OCO4)c(-c3ccc(O)cc3)nc2c1	n	n	n	n
Cc1ccc(C(=O)N/N=C\c2ccc3c(c2)OCO3)cn1	n	n	n	n
Cc1cc(C(=O)NC2CCCc3c2cnn3-c2ccc(C)c(C)c2)n(C)n1 (configuration not stated)	n	n	n	n
O=c1c(O[C@@H]2O[C@H](CO)[C@H](O)[C@H](O)[C@H]2O)c(-c2ccc(O)c(O)c2)oc2cc(O)cc(O)c12	x	n	n	x
Cn1nnc(NC(=O)/C=C/c2ccco2)n1	n	n	n	n
Cc1ccc(C(=O)OCC(=O)c2ccccc2)cc1	n	48.3	22.7	n
O=C(NC(=S)N1CCN(Cc2ccc3c(c2)OCO3)CC1)c1ccc(Cl)cc1	n	n	14.9	n
Cc1cc(NC(=O)COc2ccc(C)c(C)c2)no1	n	65	39	n
Cc1cc(C)cc(NC(=O)C[n+]2ccccc2)c1	n	n	n	n
Cc1cc(SCC(=O)c2cccc([N+](=O)[O-])c2)nc(=O)[nH]1	n	80.1	34.6	n
SMILES	SARS PLP yeast	Shiga toxin inh	Cycloheximide cs	NS1 function inh
Cc1cc(NC(=O)CN2CCc3ccccc3C2)nc2c1c(=O)oc1ccccc12	n	n	n	n
Cc1ccc(S(=O)(=O)N(C)c2ccc(C(=O)N(C)Cc3nc4ccccc4c(=O)[nH]3)cc2)cc1	n	x	x	x
Fc1ccc(CSc2nc3ncccc3[nH]2)cc1	n	71.1	29.6	n
CCCCn1c(N)c(NCCC)c(=O)[nH]c1=O	n	n	n	n
O=C(CSc1ccccc1)NC1=NCCS1	n	n	22.2	n
O=C(COc1ccc(/C=N/NC(=O)c2ccccc2O)cc1)Nc1ccccc1	n	n	n	n
CCCOC(=O)c1ccc(NC(=O)c2ccoc2C)cc1	n	88	41	n
CN1C(=O)c2ccc(NC(=O)CSc3ccccc3)cc2C1=O	n	n	27.5	n
COC(=O)c1ccc(NC(=O)CSc2nc3ccc(N4C(=O)C5C6C=CC(C6)C5C4=O)cc3s2)cc1 (configuration not stated)	n	n	23.0	u
Cc1nc2nc(SCC(=O)O)nn2c(C)c1Cc1ccccc1Cl	n	n	n	x
CC(C)C(=O)Nc1ccc(N2CCCC2)c(Cl)c1	n	n	43.7	x
COc1cccc(C(=O)Nc2ccc(NC(=O)C3C4C=CC(C4)C3C(=O)O)cc2)c1 (configuration not stated)	n	142	41	n
CCOc1ccc(NC(=O)c2cc(OC)nc3ccccc23)cc1	n	n	n	n
O=C(c1ccc(Cl)c(S(=O)(=O)N2CCOCC2)c1)N1CCCCC1	n	n	n	n
O=[N+]([O-])c1cccn2cc(-c3ccc(Br)cc3)nc12	n	67	44	n
COCCNC(=O)CSc1nc2ccc(N3CCOCC3)cc2c(=O)n1Cc1ccc(OC)cc1	n	n	28	n
Cc1ccc(C(=O)n2nc(-c3ccccc3)nc2NCc2ccco2)cc1	n	n	19	n
Cc1cccc(C(=O)N[C@H](C(=O)OCC(=O)NC(=O)c2cccn2C)C(C)C)c1	n	n	32	n
COC(=O)Cc1ccc2sc(-c3ccccc3)nc2c1	n	72.8	61.8	n
O=C(c1ccco1)N1CCN(Cc2ccc(F)cc2Cl)CC1	n	x	49.9	n
COc1cccc(C(=O)OCC(=O)Nc2cc(C)on2)c1OC	n	x	x	x
Cc1nn(-c2ccccc2)c(Cl)c1/C=N/NC(=O)c1cccc(S(=O)(=O)N2CCCC2)c1	n	n	n	n
COC(=O)N1C(=O)[C@](Cc2ccccc2)(c2ccccc2)N1C(=O)OC	n	n	21	n
Cc1csc(NC(=O)/C=C/c2ccc(C)o2)n1	n	72.8	30.8	n
CC(=O)Nc1ccc(/C(C)=N/NC(=O)c2ccccc2Cl)cc1	n	50	29	n
SMILES	SARS PLP yeast	Shiga toxin inh	Cycloheximide cs	NS1 function inh
CCOC(=O)CSc1nnc(COc2ccc3ccccc3c2)o1	n	n	n	n
O=C(NC(=S)Nc1ccccc1Cl)c1csnn1	n	42	38	n
Cc1nn(C)cc1S(=O)(=O)Nc1ccccc1Br	n	n	n	n
Fc1ccc(CCNCc2ccccc2Cl)cc1	n	n	22	n
O=C(NNC(=O)c1ccccc1OCc1ccccc1)c1ccccc1F	n	73.3	68.9	n
Cc1cccc(OCc2nc(-c3ccccn3)n[nH]2)c1	x	n	n	n
COc1ccc(/C=N/NC(=O)c2ccn[nH]2)cc1CSc1ccccn1	n	75	65	n
COc1ccc(-c2cc3ccccc3s2)cc1[C@H]1[C@H]2C=CC[C@@H](C)[C@@H]2C(=O)N1Cc1ccccc1	n	n	n	n
Cc1ccc(-n2ncc3c2CCCC3NC(=O)CCc2cnn(C)c2)cc1C (configuration not stated)	n	n	n	n
O=C(N/N=C/c1ccccc1)c1n[nH]c2c1CCCC2	n	75.7	27.1	x
CCOc1ccc(NC(=S)N2CCN(C/C=C/c3ccccc3)CC2)cc1	u	n	n	x
CC(=O)Nc1ccc(NC(=O)CSc2nnc(NC(=O)c3cccc(F)c3)s2)cc1	n	n	n	n
Cc1cccc(/C=N/NC(=O)c2ccc(Br)cc2)c1	n	70	34	n

Assay outcomes: PubChem BioAssay, National Center for Advancing Translational Sciences (NCATS)
